Assay results: PubChem BioAssay AID485273 (Sanford-Burnham Center for Chemical Genomics, 2010)
The campaign covered roughly 330,000 compounds. About 1,500 (0.45%) were called active. The sample holds actives, similar compounds and a random draw of the others, so the mix is not that of the screen. Rule as the data show it: active = inhibition above about 45% (passing the limit was not always enough); inconclusive = no clear call, values can overlap the other calls.

The molecules below were run against Ubiquitin-conjugating enzyme E2 N (Homo sapiens) (UniProt P61088) (assay: UBC13 polyubiquitin chain formation inhibitors, primary screen, biochemical, TR-FRET, uHTS (AID 485273)). Conditions: at 20 µM, hits give high values.
Chain of Ubiquitin-conjugating enzyme E2 N (Homo sapiens) (P61088 whole entry, looked up): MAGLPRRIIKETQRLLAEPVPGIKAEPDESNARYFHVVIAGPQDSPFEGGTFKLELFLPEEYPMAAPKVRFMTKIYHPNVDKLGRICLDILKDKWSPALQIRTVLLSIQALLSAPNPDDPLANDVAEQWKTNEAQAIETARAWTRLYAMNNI

inhibition, active:
CCCCCCCCCCOC(=O)Cn1c(COc2cccc(OC)c2)[n+](C)c2ccccc21 58.1%
CCCCN(CCCC)CCC(O)c1cc2c(Cl)cc(Cl)cc2c2cc(C(F)(F)F)ccc12 (configuration not stated) 51.7%
COc1ccc(C(CNC(=O)c2ccc(S(=O)(=O)Nc3ccccc3F)cc2)N(C)C)cc1 (configuration not stated) 94.8%
NC[C@H](Cc1ccccc1)NCCc1cc(C(F)(F)F)cc(C(F)(F)F)c1 65.5%
CC(=O)NC(=S)NNC(=O)c1ccc(Br)cc1 79.4%
CCN(CC)CCNC(=O)c1ccc(NC(=O)c2cc(-c3ccncc3)nc3ccccc23)cc1 89.7%
Cc1ccc(N(C(=O)c2snc(C(N)=O)c2N)C(C(=O)NCC2CCCO2)c2c[nH]c3ccccc23)cc1 (configuration not stated) 75%
CC1(C)Cc2ccccc2-c2[nH]c(=S)[nH]c(=O)c21 62.2%
O=C(COC(=O)Cn1cnc2ccccc2c1=O)NCc1ccccc1Cl 45.4%
Cc1cccc(-c2nc3ccc(C(=O)NCCN4CCN(C)CC4)cc3nc2-c2cccc(C)c2)c1 57.2%
C#CCOCCOCCOCCNc1nc(N2CCN(C(=O)CCCCCCCCCCNC(=O)[C@H]([C@@H](C)CC)n3cc(CCCCN=C(N)N)nn3)CC2)nc(N2CCN(C(=O)CCCCCCCCCCNC(=O)[C@H](CO)n3cc(CCCSC)nn3)CC2)n1 121%
CCCOc1ccc(Cl)cc1Nc1nc(NCCO)nc(N2CCCC2)n1 60.4%
C=C1c2c(Cl)ccc(O)c2C(O)=C2C(=O)[C@]3(O)C(O)=C(C(N)=O)C(=O)[C@@H](N(C)C)[C@@H]3[C@@H](O)C12 (some centres not stated) 57.1%
CCN(CC(=O)NCc1cccs1)C(=O)c1cccc(S(=O)(=O)Nc2ccccc2OC)c1 49.7%
c1ccc2c(CCN3CCNC[C@H]3Cc3cccc4ccccc34)cccc2c1 46.1%
Cc1cccc(OCC(O)CN2CCN(CCN3C(=O)c4cccc5cccc(c45)C3=O)CC2)c1C (configuration not stated) 83%

inhibition, inactive:
COc1ccc(OC)c(-c2csc(NC(=O)C3=NNC(=O)CC3)n2)c1 -3.9%
Cc1cccc(N2CCN(C(C)C(=O)N3CCc4ccccc43)CC2)c1C (configuration not stated) -1.5%
CC(C)Cc1oc(C(=O)O)cc1CN -1.6%
CC(Oc1ccccc1)C(=O)Nc1oc(-c2ccco2)c(-c2ccco2)c1C#N (configuration not stated) -15.8%
O=C(COc1ccc2ccc(=O)oc2c1)NCC(O)c1ccccc1 (configuration not stated) 4.2%
CCCCNc1nc2c(c(=O)n(C)c(=O)n2C)n1Cc1cccc(OC)c1 21.5%
O=C(CSc1nnc(C2CC2)n1Cc1ccccc1)Nc1cccnc1Cl -7.4%
CN(C)CCN(C(=O)CN1C(=O)c2ccccc2C1=O)c1nc2cc3c(cc2s1)OCCO3 6.7%
Cc1ccc(N2C(=O)N3[C@@H]4c5ccccc5OC[C@@H]4[C@@H](c4ccccc4)[C@@]3(C)C2=O)cc1 6.8%
Cn1c(SCC(=O)C(C)(C)C)nnc1-c1ccccn1 2.2%
Cc1ccc(NC(=O)Cc2nnc(SCC(=O)Nc3nncs3)n2C)cc1 -2.3%
COc1ccc(C(CNC(=O)c2ccc(S(=O)(=O)Nc3ccccc3C)cc2)N2CCOCC2)cc1 (configuration not stated) -1.4%
C#CCOCCOCCOCCNc1nc(N2CCN(C(=O)[C@H](CCC(=O)O)n3cc(C(N)CO)nn3)CC2)nc(N2CCN(C(=O)[C@H](CCCCN)n3cc(C(N)[C@H](C)CC)nn3)CC2)n1 (some centres not stated) 5.8%
CC(C)(C)c1nnc(N/N=C/c2ccc(O)cc2)n(N)c1=O -10.3%
O=C(COc1ccc(Br)cc1F)NCC1(N2CCCCC2)CCCCC1 -5.1%
COc1ccc(C(CNC(=O)c2cccc(S(=O)(=O)Nc3ccccc3Cl)c2)N2CCOCC2)cc1 (configuration not stated) 2.8%
FC(F)(F)c1cccc(Nc2ncnc3ccccc23)c1 11.1%
CCOC(=O)C1(CCOc2ccccc2)CCN(Cc2cc(OC)c(O)cc2Cl)CC1 12%
COC(=O)c1ccccc1NC(=O)C1CCN(C(=O)N2CCOc3ccccc32)CC1 6.2%
CC(C)NC(=O)C(c1ccc(F)cc1)N(C(=O)CCC(=O)Nc1ccccn1)c1ccccc1F (configuration not stated) 2.6%
C=CCNC(=O)/C(=C\c1cccc([N+](=O)[O-])c1)NC(=O)c1ccccc1 5.9%
O=C(Nc1ccc(F)cc1)C(=O)c1cn(CC(=O)N2CCOCC2)c2ccccc12 -4.6%
c1ccc(CCC2=NCCn3cccc32)cc1 -3.6%
CCN1C(=S)N[C@@H](CCc2ccccc2)[C@H](C(=O)OC)[C@H]1C 4.5%
O=C(COC(=O)/C=C/c1nc2ccccc2s1)Nc1ccccc1Oc1ccccc1 -4.1%
CCOc1cc(C(C(=O)NCC2CCCO2)N(C(=O)Cn2nnc3ccccc32)c2cccc(OC)c2)ccc1O (configuration not stated) 4%
CC(=O)Nc1cccc(NC(=O)c2ccc3c(c2)CCN3S(C)(=O)=O)c1 -2.7%
Cc1ccccc1CCNC(=O)C1CCC(=O)N(Cc2ccc(Cl)cc2)C1 (configuration not stated) 1.4%
C=CCn1c(=S)sc2c(=O)[nH]c(C)nc21 -13.8%
N[C@@H](Cc1ccccc1)C(=O)N1CCC(C(=O)NCC(=O)Nc2ccc(F)cc2)CC1 -7.5%
CCOc1ccc(Nc2nc(Cc3nnc(SCC(=O)c4ccc(C)cc4)o3)cs2)cc1 1.3%
COC(=O)/C(=C1\Oc2ccc(C(C)(C)C)cc2S1)C(F)(F)F -10.5%
CCN(CC)CCNC(=O)CCCCCn1c(=O)[nH]c2cc(C(=O)OC)ccc2c1=O 9.7%
O=C(CSc1ccc2nnc(-c3ccccc3)n2n1)N1CCCc2ccccc21 8.9%
OCCN(Cc1ccccc1)Cc1ccc(Cl)cc1 5.2%
COc1ccc(S(=O)(=O)N2CCC(C(=O)OCC(=O)c3ccccc3)CC2)cc1[N+](=O)[O-] -5.5%
CC(c1ccco1)N(C(=O)COc1ccccc1[N+](=O)[O-])c1ccccn1 (configuration not stated) -13.5%
CCOC(=O)c1ccc(COC(=O)CCc2nc(-c3ccccc3)c(-c3ccccc3)o2)cc1 -0.9%
COc1ccc(C(CNC(=O)c2ccc(NS(=O)(=O)c3ccc(F)c(C)c3)cc2)N(C)C)cc1 (configuration not stated) 40.3%
C#CCOCCOCCOCCNc1nc(N2CCN(C(=O)[C@H](CCCCN)n3cc(CCC(=O)O)nn3)CC2)nc(N2CCN(C(=O)[C@H](CCCCN)n3cc(CC(C)O)nn3)CC2)n1 (some centres not stated) 2%
O=C(CCC(=O)c1ccccc1)NCc1cccc(C(F)(F)F)c1 -0.5%
CCCS(=O)(=O)Nc1c(C(=O)O)[nH]c2ccccc12 8.6%
CCn1c(SCc2cc(=O)n3ccsc3n2)nc2ccccc21 3%
O=C(CN1C(=O)CCC1=O)Nc1ccc(S(=O)(=O)N2CCOCC2)cc1 0.4%
Cn1cc(Cl)c(C(=O)NNC(=S)Nc2cccc(Cl)c2)n1 -10.5%
CCOC(=O)c1ccccc1NC(=O)COC(=O)C(Cc1c[nH]c2ccccc12)NC(C)=O (configuration not stated) 3.4%
O=C(NCc1csc(-c2cccs2)n1)C1CC1 -1.3%
CN(C)/C=C/c1c(C#N)c(=O)ncn1Cc1ccccc1 -4.7%
CC[n+]1cc(C)ccc1/C=C/c1ccc(N(C)C)cc1 -286%
Cn1c(CCC(=O)OCC(=O)NCc2ccccc2Cl)nc(=O)c2ccccc21 2.8%
C=CCSC1=C(C#N)C(c2cc(Br)c(O)c(OC)c2)CC(=O)N1 (configuration not stated) 1.6%
C#CCOCCOCCOCCNc1nc(N2CCN(C(=O)[C@H](CCCN=C(N)N)n3cc(C(N)[C@@H](C)CC)nn3)CC2)nc(N2CCN(C(=O)[C@H](CO)n3cc([C@@H](N)C(C)C)nn3)CC2)n1 (some centres not stated) 33.1%
COc1cc(/C=N/NC(=O)CNC(=O)c2ccncc2)ccc1OC(C)=O -6.5%
CCN(CC(=O)Nc1ccc(OC)cc1)C(=O)c1ccc(Cl)c(S(=O)(=O)N2CCCC2)c1 8.9%
C#CCOCCOCCOCCNc1nc(N2CCN(C(=O)[C@H](C(C)C)n3cc(CCO)nn3)CC2)nc(N2CCN(C(=O)[C@H]([C@@H](C)CC)n3cc(CCCN=C(N)N)nn3)CC2)n1 19.7%
COc1ccccc1N(C)S(=O)(=O)c1ccc(Cl)c(C(=O)N2CCC(C(N)=O)CC2)c1 1.7%
